Source: PubChem
Only some compounds are listed: those with a hit (about 3.7% of all), similar ones and a draw of the others.
PTHR1 agonist: activates the human parathyroid hormone receptor PTHR1; Q03431; HEK293 GP2 PTHR1 cells, GloSensor cAMP luminescence, 1 h; Potency, µM (series often up to 115 µM), actives largely listed as activators; actives 0.075% (n = 410,000); AID 743266; note: nearly all actives have a fitted effect of over 55% in size
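HEK-293-derived GP2 cells expressing PTHR1 and a GloSensor cAMP reporter, 3,000/well, plated overnight, given luciferin plus IBMX (each 0.5 mM as added) for 1 h at 37 °C, then compound for 1 h at 37 °C. Luminescence was read after 15 min at room temperature.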
BRCA1 expr act: activators of BRCA1 expression; actives 1.1% (n = 380,000); MCF7-BRCA1-FFLuc reporter, luminescence, 48 h; response scale: scaled: vehicle 0%, 10 µM genistein 100%; Potency, µM (series often up to 46.1 µM), actives largely listed as activators; note: nearly all actives have a fitted effect of over 80% in size
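Using MCF7 cells harboring a BRCA1 firefly luciferase reporter, plated 2 h before compound pinning, the screen measured luminescence after 48 h incubation. Responses were normalized to DMSO and 10 microM genistein, then fitted for concentration-effect.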
DRD3 agonist: agonists of human D3 dopamine receptor; P35462; D3R DiscoveRx beta-arrestin cells, luminescence, 90 min; max activation, %; actives 0.58% (n = 410,000); in the data active = max activation above about 30%
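Agonist-mode cell screen: cells plated at 1500/well and incubated overnight at 37 °C, then exposed to library compounds for 90 min at 37 °C. Detection reagent was added for 30–60 min at room temperature, and luminescence was read.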
RGS4 inh: blocks human RGS4-accelerated GTP hydrolysis | Transcreener GDP fluorescence polarization, RGS4-accelerated GTP hydrolysis | actives 0.039% (n = 390,000) | Potency, µM (highest dose often 114 µM), hits mostly inhibitors; note: nearly all actives have a fitted effect of over 75% in size
Target sequence (P49798 whole entry, looked up): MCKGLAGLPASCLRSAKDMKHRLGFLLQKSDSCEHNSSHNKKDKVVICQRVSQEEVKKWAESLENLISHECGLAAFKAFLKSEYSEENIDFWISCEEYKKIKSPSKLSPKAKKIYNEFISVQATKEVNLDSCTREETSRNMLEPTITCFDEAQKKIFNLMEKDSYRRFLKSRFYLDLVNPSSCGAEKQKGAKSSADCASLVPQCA
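MLSMR compounds (23 nl, pin-transferred) preincubated 10 min at room temperature with a 500nM (2x) first reagent, then RGS4 at 900nM (2x) plus Transcreener GDP mix added; fluorescence polarization (620/688 nm) read before and after 90 min at 30 °C.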
B2AR arrestin: beta2AR (human) beta-arrestin recruitment activity. beta-arrestin recruitment to beta2AR, cell-based reporter. Potency, µM (titrated, usually from 46.1 µM), most hits filed as activators. actives 0.02% (n = 330,000). P07550; note: nearly all actives have a fitted effect of over 65% in size
Target sequence (P07550 whole entry, looked up): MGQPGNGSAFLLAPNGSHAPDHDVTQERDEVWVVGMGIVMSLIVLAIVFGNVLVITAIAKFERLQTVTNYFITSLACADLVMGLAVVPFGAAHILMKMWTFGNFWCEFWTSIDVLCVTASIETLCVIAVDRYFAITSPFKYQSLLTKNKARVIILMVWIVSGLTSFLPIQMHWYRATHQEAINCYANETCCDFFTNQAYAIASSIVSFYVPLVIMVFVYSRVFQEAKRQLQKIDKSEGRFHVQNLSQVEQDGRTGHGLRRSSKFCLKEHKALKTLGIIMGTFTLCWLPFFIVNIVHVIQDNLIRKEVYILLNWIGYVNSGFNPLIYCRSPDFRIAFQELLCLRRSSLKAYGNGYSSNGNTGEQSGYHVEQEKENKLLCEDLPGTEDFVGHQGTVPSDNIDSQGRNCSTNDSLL
DRD3 antagonist: D3 dopamine receptor (human) antagonism | P35462 | D3R cells, DiscoveRx beta-arrestin luminescence, antagonist mode; stronger effect = lower value | max response, negative = inhibition, % | actives 2.5% (n = 360,000) | AID 652054; in the data active = max response below about -50%; inconclusive = no clear call, values can overlap the other calls
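Cells plated overnight at 1500 cells/well, then exposed to library compounds with dopamine controls for 90 minutes at 37 degrees C. DiscoveRx reagent added for 30–60 minutes at room temperature; luminescence read, quantitative HTS format.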
Hits are given with their value; n = inactive; u = inconclusive; x = no result shown; [ ] = another dose, or the depositor's remark. Unless noted, calls come from the whole dose curve; as a rule, active = well fitted curve in the direction sought with a large enough effect; inconclusive = small, poorly fitted or top-dose-only effect, or another doubt; inactive = no such curve, though single readings can be large; an effect the other way counts as inactive or inconclusive.

SMILES	PTHR1 agonist	BRCA1 expr act	DRD3 agonist	RGS4 inh	B2AR arrestin	DRD3 antagonist
Clc1ncc(CN2CCN(c3ccccc3)CC2)s1	n	n	39	n	n	n
O=C(c1ccccc1)c1cccc(NC(=O)c2ccco2)c1	n	11µM	n	n	n	n
CCOc1ccc(OCCNC2CCCC2)cc1	n	n	n	n	n	-60.0
O=C(Nc1ccc(OC(F)F)c(Cl)c1)c1cccc(OC(F)F)c1	n	n	n	n	n	n
C=CCn1c(=O)/c(=C2/Sc3cc(OC)ccc3N2C)s/c1=C1\C(=O)N(CC)C(=S)N1C	x	x	x	x	n	x
O=C(NCc1ccc2c(c1)OCO2)c1nc(S(=O)(=O)Cc2ccccc2)ncc1Cl	n	n	n	u	n	-66
CCCCN1C2CCCC1CC(NC(=O)c1ccccc1Cl)C2 (stereo unspecified)	n	n	n	n	n	n
CCCC(=O)Nc1ccc2c(c1)nc(CCN1CCC(C)CC1)n2C	n	n	n	x	x	n
O=C(CC1CC2CCC1C2)N1CCN(S(=O)(=O)c2ccccc2C(F)(F)F)CC1 (stereo unspecified)	n	n	n	n	n	n
O=C(NCCOCCNC(=O)OCc1ccccc1)OCc1ccccc1	n	n	n	n	n	n
CN1CCN(Cc2cccc(Oc3ccc(Cl)cc3)c2)CC1	n	n	n	n	n	-52
Cc1ccccc1CS(=O)(=O)CCC(=O)NCCCN1CCN(c2ccccc2F)CC1	n	n	n	n	n	-60
Cc1[nH]c(C)c(S(=O)(=O)Nc2ccc(OC(F)(F)F)cc2)c1C(=O)N1CCCCC1	n	n	n	n	n	-91
COc1cccc(CN2CCN(CCCc3ccccc3)C(CCO)C2)c1OC (stereo unspecified)	n	n	n	n	n	n
CCC1(c2ccccc2)NC(=O)N(CC(=O)Nc2ccccc2N2CCCCC2)C1=O (stereo unspecified)	n	n	n	n	n	n
CC(CN1CCCCC1)OC(=O)Cc1ccc(Cl)cc1 (stereo unspecified)	n	n	n	n	n	-58
CCN(Cc1cnn(C)c1)C(=O)c1ccc2nc(Cc3ccccc3F)oc2c1	n	n	n	x	x	n
Cc1ccc(F)cc1NC(=O)Cn1c(C)cc(C)c(C#N)c1=O	u	x	n	n	x	x
O=c1c2c(-c3ccccc3)csc2ncn1/N=C/c1c2ccccc2cc2ccccc12	n	n	n	n	n	n
CCC(C)(C)NC(=O)CN(C(=O)C(=O)Nc1ccc2c(c1)OCCO2)C1CC1	n	n	n	n	n	n
Clc1ccc(OCc2cc(-c3ccccc3)no2)cc1Cl	n	14.1µM	n	n	n	n
Nc1nc(SCc2ccccc2)c2ncn(C3CCCO3)c2n1 (stereo unspecified)	n	8.91µM	n	n	x	n
Nn1c(SCC(=O)Nc2ccccc2F)nc2ccccc2c1=O	n	n	40	n	n	n
COc1ccc(OCC(O)CN2CCN(c3ccccc3)CC2)cc1 (stereo unspecified)	n	n	n	n	u	u
COc1cc(/C=C2\SC(=O)N(CC(=O)Nc3cccc(C)c3)C2=O)cc([N+](=O)[O-])c1O	n	n	38	u	n	n
SMILES	PTHR1 agonist	BRCA1 expr act	DRD3 agonist	RGS4 inh	B2AR arrestin	DRD3 antagonist
CCCCN1CCC(CN2C(=S)NC[C@@H]2CC(C)C)CC1	n	n	n	n	x	-80.4
Cc1noc(-c2ccc(N3CCCCC3)c([N+](=O)[O-])c2)n1	n	u	n	n	x	x
CSc1nnc(NC(=O)c2cccc(S(=O)(=O)N3CCOCC3)c2)s1	n	n	n	n	n	n
Cc1c(-n2c(=O)n(Cc3ccccc3)c(=O)c3[nH]cnc32)cccc1S(C)=O (stereo unspecified)	n	n	n	n	n	n
Cc1ccc2c(c1)N(C(=O)N1CCC(C(=O)NC3CCCCCC3)CC1)CC(C)O2 (stereo unspecified)	n	x	n	n	x	x
C[C@@H](c1ccccc1)N1C[C@H](COCc2ccccc2)Oc2cc(N3CC[C@H](N(C)C)C3)ccc2S1(=O)=O	n	n	n	x	x	n
Cc1ccc2cc3cc(C(=O)N4CC(C)CC(C)C4)oc3nc2c1 (stereo unspecified)	n	n	n	n[11.4 µM]	n	n
O=C1Nc2ccc([N+](=O)[O-])cc2OC1CCN1CCOCC1 (stereo unspecified)	n	n	n	n	n	n
COc1cccc(NC(=O)NC2CCCCCCC2)c1	n	10µM	n	n	n	n
COc1ccc2c(c1)CC/C(=C\C=C\c1ccccc1OC)C2=O	n	11µM	n	n	n	n
CCN1CCCC1CNC(=O)c1cc2c(-c3cccc(OC)c3)nn(C)c2s1 (stereo unspecified)	n	n	n	n	n	-71.7
FC(F)(F)c1cccc(OCCN2CCN(Cc3ccccc3)CC2)c1	n	n	n	n	n	-82
CCOC(=O)C1=CN(Cc2cccc(F)c2)S(=O)(=O)NC1c1cccc(OC)c1 (stereo unspecified)	n	n	n	n	n	n
O=C(C1CCN(c2ncnc3c2nc2n3CCCCC2)CC1)N1CCN(c2ccccc2)CC1	n	x	n	n	x	x
Cc1cc(C)c(OCC(=O)Nc2cccc(NC(=O)c3ccco3)c2)c(Br)c1	n	n	34	n	n	n
Cc1ccc(NC(=S)NC(=O)c2ccc(Br)o2)c(C)c1	n	3.98µM	n	n	n	n
COC(=O)C1CCN(C(=O)COC(=O)c2cc(-c3ccccc3)nc3ccc(OC)cc23)CC1	n	n	n	n	n	n
Nc1nc2c(c(=O)[nH]1)C(c1cccc3ccccc13)C1=C(N2)c2ccccc2C1=O (stereo unspecified)	n	n	n	u	n	n
Cc1ccccc1NC(=O)Cc1nc(COC(=O)c2nccnc2N)cs1	n	n	n	x	x	n
O=C(NCCCN1CCC(Cc2ccccc2)CC1)c1ccc(CS(=O)c2ccccc2Cl)o1 (stereo unspecified)	n	n	n	x	x	-108
O=C(NC1CC2CCC(C1)N2Cc1ccccc1)c1ccccc1Cl (stereo unspecified)	n	n	n	n	n	-88.9
Clc1cccc(OCCCN2CCCC2)c1Cl	n	n	n	n	n	-98.8
CCCC(=O)NC(c1ccccc1)c1ccc2cccnc2c1O (stereo unspecified)	n	n	31	n	n	u
COc1cc(OC)c(/C=C2\SC(=O)N(CC(=O)Nc3ccccc3F)C2=O)c(OC)c1	n	n	n	n	n	n
c1ccc(COc2ccc(OCCn3cncn3)cc2)cc1	n	n	n	n	n	n
COc1cc(NC(=O)c2cccnc2)c(OC)cc1NC(=O)c1ccc(Br)cc1	n	n	121	n	n	n
